Records with an inconclusive call do not appear. The list shows a part of the results. Calls of active or inactive are those of the source. Unless noted, the call rests on the fitted dose curve; in most records, active means well fitted curve in the direction sought with a large enough effect; inconclusive means small, poorly fitted or top-dose-only effect, or another doubt; inactive means no such curve, though single readings can be large; an effect the other way counts as inactive or inconclusive.
Key:
[1] = qHTS Assay for Inhibitors of Fructose-1,6-bisphosphate Aldolase from Giardia Lamblia: Coupling assay counterscreen confirmation (AID 2795); further: on the % scale 0 is the no-effect control and ±100 the full control effect; nearly all actives have a fitted effect of over 55% in size
In short: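 Compounds at up to 57.5 uM final tested against the coupling enzymes and resorufin-type fluorescent detection only, aldolase omitted. Ex 525 nm/em 598 nm read after 10 min enzyme-compound and 20 min substrate incubations, room temperature.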

[2] = target: Lysosomal acid glucosylceramidase (Homo sapiens) (UniProt P04062); assay: Glucocerebrosidase-p2 (AID 348; in the data active means potency below about 10 µM; further: potency means the concentration at half of the fitted maximal effect); details: purified GBA, blue fluorogenic substrate, 40 min
Sequence of Lysosomal acid glucosylceramidase (Homo sapiens) (P04062 whole entry, looked up): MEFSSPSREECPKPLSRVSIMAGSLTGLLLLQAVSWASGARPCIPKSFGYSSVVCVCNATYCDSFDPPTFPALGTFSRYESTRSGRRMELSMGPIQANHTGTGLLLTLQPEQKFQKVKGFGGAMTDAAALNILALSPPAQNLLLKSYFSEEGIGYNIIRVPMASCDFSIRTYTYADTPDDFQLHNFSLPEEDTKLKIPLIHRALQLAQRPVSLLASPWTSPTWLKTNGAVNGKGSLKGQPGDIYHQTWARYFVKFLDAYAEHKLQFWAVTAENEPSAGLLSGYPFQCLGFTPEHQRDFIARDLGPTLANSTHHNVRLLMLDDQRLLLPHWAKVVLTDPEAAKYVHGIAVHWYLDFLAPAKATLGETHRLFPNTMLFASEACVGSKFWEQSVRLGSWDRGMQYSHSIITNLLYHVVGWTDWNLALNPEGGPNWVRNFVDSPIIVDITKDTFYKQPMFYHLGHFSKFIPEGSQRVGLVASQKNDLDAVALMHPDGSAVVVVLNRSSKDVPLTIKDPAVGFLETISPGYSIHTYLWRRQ
In short: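 Compounds titrated from 0.6 nM upwards against 0.2 nM enzyme in pH 5.9 citric acid/KH2PO4, taurocholate, tween-20; blue fluorogenic substrate 80 uM, 40 min room temperature, stopped and read Ex 365/Em 440 for AC50.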

[3] = AP1 Signaling Pathway (AID 357; active means well fitted curve in either direction with a large enough effect, not every such curve was filed as active;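 further: ME-180 reporter cells stimulated with EGF at its EC50 level; on the % scale 0 is the no-effect control and ±100 the full control effect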); details: ME-180 AP-1-bla reporter, EGF-induced, beta-lactamase ratio, 5 h; at 7.69 µM (top of the series) unless noted
In short: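 Titration-series screen for positive or negative modulators of EC50 EGF-induced signaling in ME-180 cells carrying an AP-1-driven beta-lactamase reporter. After 5 hours at 37 degrees Celsius, CCF4 460nm/530nm emission ratio gave %Activity; AC50 values derived.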

[4] = target: Cytochrome P450 1A2 (Homo sapiens) (UniProt P05177); assay: p450-cyp1a2 (AID 410; calls by dose curve;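 further: -100% = full effect of reference inhibitor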)
Sequence of Cytochrome P450 1A2 (Homo sapiens) (P05177 whole entry, looked up): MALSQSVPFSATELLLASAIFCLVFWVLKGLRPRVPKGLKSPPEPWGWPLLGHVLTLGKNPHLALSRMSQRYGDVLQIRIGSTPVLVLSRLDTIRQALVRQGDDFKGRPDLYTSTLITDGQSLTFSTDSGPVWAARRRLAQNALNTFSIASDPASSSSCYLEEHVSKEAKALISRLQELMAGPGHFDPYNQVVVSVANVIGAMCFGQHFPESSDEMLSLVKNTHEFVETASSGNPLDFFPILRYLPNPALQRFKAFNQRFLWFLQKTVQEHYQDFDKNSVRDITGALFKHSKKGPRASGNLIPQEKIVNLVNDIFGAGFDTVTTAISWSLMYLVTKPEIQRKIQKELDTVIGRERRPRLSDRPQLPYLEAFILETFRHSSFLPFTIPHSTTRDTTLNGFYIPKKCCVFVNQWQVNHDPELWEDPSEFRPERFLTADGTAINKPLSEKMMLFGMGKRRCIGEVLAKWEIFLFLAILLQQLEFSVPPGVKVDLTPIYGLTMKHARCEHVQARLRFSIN
In short: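 Inhibition was calculated relative to 57 uM furafylline (full inhibition). The reaction used human CYP1A2 at 20nM with Luciferin-ME at its Km, 100uM, driven by an NADPH-regenerating system for 60 min at room temperature.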

[5] = NFAT Signaling Pathway (AID 444; active means well fitted curve in either direction with a large enough effect, not every such curve was filed as active;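 further: carbachol stimulus at about its EC50 of 1 µM final; on the % scale 0 is the no-effect control and ±100 the full control effect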); details: Jurkat NFAT-bla M1, carbachol, beta-lactamase ratio, 5 h; at 7.69 µM (top of the series) unless noted
In short: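 Jurkat cells carrying an NFAT-driven β-lactamase reporter and co-transfected muscarinic M1 receptor were treated with compound plus carbachol (1 uM final, an EC50 level) for 5 h at 37 °C. CCF4 loading followed for 1 h at RT; 460/530 nm ratio gave %activity.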

[6] = Stat Signaling Pathway (AID 446; active means well fitted curve in either direction with a large enough effect, not every such curve was filed as active;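 further: ME-180 cervical cancer cells given 40 pM IL-6 alongside compound; SIE-controlled beta-lactamase reporter measured as 460/530 nm FRET emission ratio; on the % scale 0 is the no-effect control and ±100 the full control effect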); details: ME-180 SIE beta-lactamase reporter, IL-6 stimulated, 5 h; at 7.69 µM (top of the series) unless noted
In short: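 Screening format detects activators and inhibitors alike: ME-180 SIE-bla cells stimulated at 40 pM IL-6 for 5 hrs with compound, then dual-emission beta-lactamase read at 405 nm excitation.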

[7] = target: Glucocorticoid receptor (Homo sapiens) (UniProt P04150); assay: GR-GFP Redistribution (AID 450;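 active means compounds whose dose series gives a full or clear partial fitted curve of increased nuclear translocation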; further: potency means the concentration at half of the fitted maximal effect); details: U2OS GR-GFP nuclear translocation, laser cytometry, 2 h
Sequence of Glucocorticoid receptor (Homo sapiens) (P04150 whole entry, looked up, the tested form may be a part): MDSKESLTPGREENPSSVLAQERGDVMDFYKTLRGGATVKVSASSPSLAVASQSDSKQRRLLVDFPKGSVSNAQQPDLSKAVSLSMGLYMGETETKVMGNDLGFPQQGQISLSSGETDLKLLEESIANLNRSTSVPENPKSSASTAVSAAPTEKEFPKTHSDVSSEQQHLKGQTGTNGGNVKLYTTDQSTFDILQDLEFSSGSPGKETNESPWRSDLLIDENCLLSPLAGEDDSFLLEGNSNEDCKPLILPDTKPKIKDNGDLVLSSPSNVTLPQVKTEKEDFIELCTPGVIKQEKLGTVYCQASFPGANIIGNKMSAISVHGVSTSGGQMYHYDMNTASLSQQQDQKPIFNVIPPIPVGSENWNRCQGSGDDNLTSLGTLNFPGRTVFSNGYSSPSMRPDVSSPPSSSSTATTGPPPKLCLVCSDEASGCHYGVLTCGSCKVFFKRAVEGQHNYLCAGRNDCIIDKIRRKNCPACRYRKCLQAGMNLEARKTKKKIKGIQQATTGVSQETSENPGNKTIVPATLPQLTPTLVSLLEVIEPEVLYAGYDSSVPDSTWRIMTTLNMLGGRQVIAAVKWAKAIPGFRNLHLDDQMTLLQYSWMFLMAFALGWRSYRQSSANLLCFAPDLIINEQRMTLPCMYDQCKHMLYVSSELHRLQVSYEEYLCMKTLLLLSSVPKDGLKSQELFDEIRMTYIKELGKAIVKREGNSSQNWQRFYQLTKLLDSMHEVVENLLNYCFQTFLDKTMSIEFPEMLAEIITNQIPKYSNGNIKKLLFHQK

[8] = target: Glucocorticoid receptor (Homo sapiens) (UniProt P04150); assay: GR-EFC Redistribution (AID 451; calls by dose curve; further: potency means the concentration at half of the fitted maximal effect); details: CHO-K1 GR-EFC translocation, beta-gal luminescence, 2 h
In short: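 CHO-K1 cells stably expressing nuclear-localized β-gal enzyme acceptor and GR fused C-terminally to the enzyme donor fragment; ligand-driven nuclear translocation restores β-gal by complementation. Compounds titrated up to 46 uM final, 2 h at 37 °C; luminescence read.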

[9] = target: Mitogen-activated protein kinase 10 (Mus musculus) (UniProt Q61831); assay: JNK3 AlphaScreen Assay (AID 530; active means well fitted curve in either direction with a large enough effect, not every such curve was filed as active;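 further: kinase came from lysate of stimulated human HepG2 cells; signal reports phosphorylation of biotinylated GST-cJun 1-79 at Ser73 with 10 µM ATP; on the % scale 0 is the no-effect control and ±100 the full control effect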)
In short: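 JNK3 came from HepG2 lysates pre-activated with IL-1beta and TNF-alpha and phosphorylated biotinylated GST-cJun (1-79) at 10 uM ATP, pH 7.6, room temperature. Compounds were titrated. AlphaScreen signal used anti-phospho-cJun (Ser73) antibody.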

[10] = target: 3',5'-cyclic-AMP phosphodiesterase 4B (Homo sapiens) (UniProt Q07343); assay: qHTS Assay for Inhibitors of PDE-IV (AID 607; active means well fitted activation curve with a large enough effect in the main read-out, with a control signal flat, not every such curve was filed as active; further: % of control where 0% means no effect)
Sequence of 3',5'-cyclic-AMP phosphodiesterase 4B (Homo sapiens) (Q07343 whole entry, looked up): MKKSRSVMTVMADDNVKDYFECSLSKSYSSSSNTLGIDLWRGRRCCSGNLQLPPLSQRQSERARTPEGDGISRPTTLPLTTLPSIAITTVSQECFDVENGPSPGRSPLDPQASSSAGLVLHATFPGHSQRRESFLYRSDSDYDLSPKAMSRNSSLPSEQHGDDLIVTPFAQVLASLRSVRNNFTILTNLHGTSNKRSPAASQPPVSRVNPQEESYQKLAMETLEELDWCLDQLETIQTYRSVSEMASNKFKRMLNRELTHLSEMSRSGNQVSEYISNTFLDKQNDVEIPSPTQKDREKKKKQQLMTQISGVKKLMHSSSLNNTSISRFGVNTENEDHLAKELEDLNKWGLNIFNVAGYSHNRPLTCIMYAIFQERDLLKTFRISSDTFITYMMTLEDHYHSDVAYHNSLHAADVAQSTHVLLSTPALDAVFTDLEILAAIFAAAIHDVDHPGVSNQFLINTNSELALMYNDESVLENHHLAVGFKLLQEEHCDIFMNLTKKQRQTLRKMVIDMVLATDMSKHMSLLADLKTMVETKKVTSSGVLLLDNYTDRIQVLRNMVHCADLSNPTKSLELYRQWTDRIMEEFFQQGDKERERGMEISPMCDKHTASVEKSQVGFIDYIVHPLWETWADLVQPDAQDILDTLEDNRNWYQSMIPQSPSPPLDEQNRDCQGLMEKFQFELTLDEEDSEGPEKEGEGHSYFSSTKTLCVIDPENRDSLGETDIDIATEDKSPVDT
In short: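 The readout is membrane depolarisation from a cAMP-sensing CNG channel, detected with a potential dye at ex 535/em 590. Cells were HEK293-derived (endogenous PDE-IV) at 1000 cells/well, titrated up to 22.9 uM final.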

[11] = Confirmation and Secondary Assay for Modulators of Hemoglobin Beta Chain Splicing at IVS2 654 locus (AID 910);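 further: per-well total GFP intensity by laser scanning cytometry after 2-day treatment; % of control where 0% means no effect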
In short: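 HeLa cells stably carrying EGFP interrupted by mutant beta-globin IVS2-654 intron (CMV-driven) were treated with compound for 2 days at 37C; corrected splicing was scored as total peak GFP intensity per well (488 nm excitation, 500-520 nm emission).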

[12] = Confirmation and Secondary Assay for Modulators of Hemoglobin Beta Chain Splicing at IVS2 705 locus (AID 930);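 further: HeLa cells stably expressing the EGFP-705 splicing reporter; GFP fluorescence per well restored by corrected splicing of the IVS2-705 intron in EGFP; % of control where 0% means no effect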
In short: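 Secondary splice-site specificity test uses HeLa expressing CMV-driven EGFP interrupted by IVS2-705; cells were treated 2 days at 37C with 500 nM antisense PNA as positive control.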

[13] = target: Ubiquitin carboxyl-terminal hydrolase 1 (Homo sapiens) (UniProt O94782); assay: Inhibitors of USP1/UAF1: Pilot qHTS (AID 504865);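 further: rhodamine fluorescence freed from ubiquitin-rhodamine substrate followed over time; top concentration of the series differs between compounds; on the % scale 0 is the no-effect control and ±100 the full control effect; nearly all actives have a fitted effect of over 35% in size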
Sequence of Ubiquitin carboxyl-terminal hydrolase 1 (Homo sapiens) (O94782 whole entry, looked up): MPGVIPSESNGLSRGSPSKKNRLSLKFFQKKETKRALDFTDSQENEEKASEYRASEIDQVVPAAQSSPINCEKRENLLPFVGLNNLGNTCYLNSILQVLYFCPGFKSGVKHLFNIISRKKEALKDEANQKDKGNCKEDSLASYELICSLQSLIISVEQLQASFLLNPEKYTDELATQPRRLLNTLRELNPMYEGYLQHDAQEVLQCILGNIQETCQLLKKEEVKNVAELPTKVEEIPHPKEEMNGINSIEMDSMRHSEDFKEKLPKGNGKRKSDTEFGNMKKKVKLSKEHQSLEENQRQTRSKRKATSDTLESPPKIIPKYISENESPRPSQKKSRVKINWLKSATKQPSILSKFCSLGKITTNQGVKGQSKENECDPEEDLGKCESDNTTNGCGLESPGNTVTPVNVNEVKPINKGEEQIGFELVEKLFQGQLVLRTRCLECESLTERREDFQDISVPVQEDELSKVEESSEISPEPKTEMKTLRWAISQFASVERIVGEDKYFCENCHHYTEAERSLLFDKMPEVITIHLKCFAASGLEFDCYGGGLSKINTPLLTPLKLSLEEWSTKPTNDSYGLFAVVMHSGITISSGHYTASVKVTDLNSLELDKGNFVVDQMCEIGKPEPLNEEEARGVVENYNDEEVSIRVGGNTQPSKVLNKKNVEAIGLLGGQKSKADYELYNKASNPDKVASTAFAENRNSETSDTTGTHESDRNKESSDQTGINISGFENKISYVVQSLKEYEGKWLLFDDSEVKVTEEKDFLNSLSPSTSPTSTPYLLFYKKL
In short: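 USP1/UAF1 complex at 1 nM preincubated 15 min at room temperature with compound, then Ub-Rho substrate added at 150 nM final. Fluorescence (480/540 nm) read kinetically in 50 mM HEPES pH 7.8, 0.5 mM EDTA, 1 mM TCEP, 0.1 mg/ml BSA, 0.01% Tween-20.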

COc1ccc(N=Nc2c(-c3ccc(OC)cc3)[nH]oc2=O)cc1
inactive: outcome [1]

CN(C)Cc1ccccc1-c1ccc2ncnc(NC3CCNCC3)c2c1
inactive: Potency [2] > 11.4 µM | activity change, negative = inhibition [3] 20.2% | Potency [4] | activity change, negative = inhibition [5] -12.2% | activity, negative = inhibition [6] -2.13% | Potency [7] > 46 µM | Potency [8] > 46 µM | Potency [9] | Potency [10] | outcome [11] | outcome [12] | Potency [13]

— PubChem BioAssay (NCATS)
